# Measurements published in PubChem BioAssay (NCI).
# Compounds without any hit were thinned out: in the full panel of roughly 83,000, 20% have a hit.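 Compound tested at a single concentration for 48 hours in 96-well plates; a percent growth value below 10 was scored as active.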 Calls of active or inactive are those of the source.
# Tested on: MDA-MB-468 breast
# Experiment: NCI-60 one-dose screen, 48 h (100 = growth as untreated, 0 = no growth, -100 = all killed)
# Conditions: 10 µM unless noted
row,SMILES,growth
1,CCOC(=O)c1c(C(F)(F)F)n([O-])c2ccc(OC)cc2[n+]1=O,-22.2% (active)
2,C=C1C(=O)O[C@H]2[C@H]1CC/C(COC(=O)CSCC(=O)OC/C1=C/CC[C@@]3(C)O[C@H]3[C@H]3OC(=O)C(=C)[C@@H]3CC1)=C\CC[C@@]1(C)O[C@@H]21,-1.97% (active)
3,COc1cc(CN)ccc1O,99.7% (inactive)
4,FCc1ncc(-c2ccc(C(F)(F)F)cc2)c(NC2CCCCCC2)n1,24.8% [100 µM] (inactive)
5,Brc1ccccc1Nc1ccc2nnc(-c3ccncc3)n2n1,85.3% (inactive)
6,CN1CCN=C1c1ccc(NC(=O)c2ccc(C(=O)Nc3ccc(C4=NCCN4C)cc3)cc2)cc1,81.2% (inactive)
7,CCOC(=O)C(CC(=O)O)=C(C(=O)OCC)C(=O)OCC,97.1% (inactive)
8,CCOC(=O)c1c2c(c(C)n1Cc1ccc(OC)cc1)-c1nc(N)ncc1CC2,107% (inactive)
9,Cc1ccc(CC(=O)O)c(C)c1,112% (inactive)
10,COc1cc2cn3c4ccc(O)cc4nc(N)c3c2cc1OC,-32.3% (active)
11,COc1ccc(Cn2nc(-c3cc(OC)c(OC)c(OC)c3)c3c2CCc2cnoc2-3)cc1OC,-12.8% (active)
12,Cn1cc(-c2nonc2-c2c[nH]c3ccccc23)c2ccccc21,-4.56% (active)
13,O=c1c2cc(F)ccc2sc2c(NCCN3CCOCC3)nc3ccccc3c12,71.3% (inactive)
14,O=c1[nH]c2cc(Cl)ccc2n1C1CCN(c2ccc3nnc(Cl)n3n2)CC1,85.3% (inactive)
15,Cc1cc(NCc2cc(Nc3ccnc4cc(Cl)ccc34)ccc2F)nc(Cl)n1,-3.4% (active)
16,Cc1cc(C(=O)Nc2ncnc3nc[nH]c23)no1,96.4% (inactive)
17,CC(=O)N(CCCCCCN(C(C)=O)C(C)=O)C(C)=O,99.2% [100 µM] (inactive)
18,C=CCn1c(C)nc2cc(Nc3nc(Cl)nc4ccccc34)ccc21,83.7% (inactive)
19,O=C(c1ccccc1)C1C(=O)N2C(=S)N(c3ccccc3)C(=O)C2C1c1ccc(Cl)cc1 (stereo not given),0.678% (active)
20,Cc1cc(-c2ccc(N(C)C)cc2)c2sc(=O)[nH]c2n1,80% (inactive)

row,SMILES,growth
1,O=S(=O)(Nc1ccc2ccccc2c1)N1CCCCC1,12.8% (inactive)
2,CCCN(CCSSCCNc1nc(N(C)O)nc(N(C)O)n1)c1nc(N(C)O)nc(N(C)O)n1,15.8% (inactive)
3,C#Cc1nc(/C=C\CCCCCCC(=O)NO)cs1,23.1% (inactive)
4,C[C@@H]1C[C@H]2C(=O)O[C@@H](C)[C@H](NC(=O)[C@H](Cc3cc(F)cc(F)c3)NC(=O)Nc3ccc(Cl)cc3F)C(=O)N3C[C@H](O)C[C@H]3C(=O)N3CCN(C)C[C@H]3C(=O)N[C@@H](C)C(=O)N2C1,11.5% (inactive)
5,CC(=O)O[C@H]1CC[C@]2(C)[C@H]3C(=O)C=C4[C@@H]5C[C@](C)(C(=O)N6CCCNCC6)CC[C@]5(C)CC[C@@]4(C)[C@]3(C)CC[C@H]2C1(C)C,-85.2% (active)
6,CCn1cnc2c1c(=O)[nH]c(=O)n2CC1CCC(CNS(=O)(=O)c2ccc(OC3CCOCC3)c(F)c2)CC1 (stereo not given),30.5% (inactive)
7,Cc1nc(O)cc(=O)[nH]1,113% (inactive)
8,Nc1ncnc2c1c(-c1ccc(Oc3ccccc3)cc1)nn2C[C@H]1SSC[C@H]1O,-5.04% (active)
9,O=C(O)c1cn(C2CC2)c2cc(N3CCN(Cc4ccc5ccccc5c4O)CC3)c(F)cc2c1=O,39.2% (inactive)
10,C=CC(=O)Nc1cccc(Oc2nccc(Nc3nnc(-c4ccc(Br)cc4)s3)n2)c1,114% (inactive)
11,O=C(c1ccccc1)C1OC1C(=O)c1ccccc1 (stereo not given),0.0075% (active)
12,O=[N+]([O-])c1cccc(C(F)(F)F)c1,101% (inactive)
13,CC(C)(C)n1cc(-c2ccnc(NCCCNS(=O)(=O)c3ccc(C(F)(F)F)cc3)c2)c(-c2cccc(O)c2)n1,11.8% (inactive)
14,CNC(=O)c1cc(Oc2ccc3c(c2)sc2nc(-c4cc(C(F)(F)F)cc(C(F)(F)F)c4)cn23)ccn1,4.64% (active)
15,C[C@@H](C[C@H](CC1CC1)c1ccccc1)c1ccc2ccccc2c1,101% (inactive)
16,COc1ccc(C(=O)/C=C/C23c4ccccc4C(c4ccccc42)C2C(=O)NC(=O)C23)cc1 (stereo not given),98.7% (inactive)
17,Cc1ccccc1SSc1ccccc1C,68.4% (inactive)
18,COc1cccc(-c2nc3sccn3c2-c2ccnc(NCCN3CCCN(C)S3(=O)=O)n2)c1,75.6% (inactive)
19,O=C(Nc1ccc(-n2cc(-c3ccncc3)c(-c3ccc(O)c(Cl)c3)n2)cc1)c1ccc(Cl)c(Cl)c1,39.9% (inactive)
20,N#Cc1cnc2ccc(-c3cnc(N)nc3)cc2c1N1CCc2cc(F)c(Cl)cc21,-38.1% (active)
